A selection: hits, their analogues and other compounds. The true share with any hit is near 1.7%.
GLP1R ag = qHTS of GLP-1 Receptor Agonists; HEK293 GLP-1R CRE-luciferase, luminescence, 4-6 h; cells express a hypersensitive GLP-1R form; Potency, µM (doses to about 45.6 µM), inactives show at the highest dose activation, hits mostly activators; 380,000 compounds, 0.007% hits; AID 624172, 2012; Glucagon-like peptide 1 receptor (Homo sapiens), P43220; also: % of control where 0% means no effect
Target sequence (P43220 whole entry, looked up): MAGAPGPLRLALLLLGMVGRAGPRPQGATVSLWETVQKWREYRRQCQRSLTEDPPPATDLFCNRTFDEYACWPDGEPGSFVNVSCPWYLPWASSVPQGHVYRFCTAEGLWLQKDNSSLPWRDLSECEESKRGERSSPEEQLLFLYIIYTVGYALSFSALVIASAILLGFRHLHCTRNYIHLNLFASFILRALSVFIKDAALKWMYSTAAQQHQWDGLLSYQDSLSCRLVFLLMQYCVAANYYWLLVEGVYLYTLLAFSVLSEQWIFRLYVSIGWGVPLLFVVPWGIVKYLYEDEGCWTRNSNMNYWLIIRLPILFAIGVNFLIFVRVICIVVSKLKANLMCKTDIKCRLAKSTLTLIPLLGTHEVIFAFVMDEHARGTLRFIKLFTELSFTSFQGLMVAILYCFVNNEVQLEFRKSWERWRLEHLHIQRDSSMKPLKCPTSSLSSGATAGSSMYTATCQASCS
GLP1R inv ag = qHTS of GLP-1 Receptor Inverse Agonists (Inhibition Mode); Glucagon-like peptide 1 receptor (Homo sapiens), P43220; HEK293 GLP-1R CRE-luciferase, luminescence, 24 h; GLP-1R form is constitutively active; Potency, µM (titrated, usually from 38.3 µM), for inactives: at the top dose activity change, negative = inhibition, most hits filed as inhibitors; 410,000 compounds, 1.6% hits; also: % is scaled to controls: 0 for no effect and ±100 for the full control effect; nearly all actives have a fitted effect of over 55% in size
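HEK293 cells stably co-expressing constitutively active GLP-1R and a cAMP-responsive luciferase reporter were seeded in DMEM with 10% Nu serum, given compounds after 12 h, and incubated 24 h at 37 deg C. Luminescence was then read.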
GLP1R cytotox = qHTS of GLP-1 Receptor Inverse Agonists: Cytotox Screen. HEK293 cAMP-luciferase reporter cells, luminescence, 24 h. AID 624418, 2012. 410,000 compounds, 0.13% hits. Potency, µM (titrated, usually from 38.3 µM), for the others: at the highest dose activity change, negative = inhibition, usual class: inhibitors;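 also: loss of luciferase light is scored as toxicity; % is scaled to controls: 0 for no effect and ±100 for the full control effect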
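To flag toxic compounds, the library was rerun on cells for 24 hr at 37 deg C and 5% CO2. Viability-linked luminescence was captured 12 min after adding luciferase detection reagent.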
* hit, by the source's call; ? = inconclusive; / = no result given. Calls follow the shape of the dose curve; as a rule, active = well fitted curve in the direction sought with a large enough effect; inconclusive = small, poorly fitted or top-dose-only effect, or another doubt; inactive = no such curve, though single readings can be large; an effect the other way counts as inactive or inconclusive. Potency is read from the fitted curve at half-maximal effect.

SMILES	GLP1R ag	GLP1R inv ag	GLP1R cytotox
O=S1(=O)c2ccc(Br)cc2N2CCC[C@@H]2CN1Cc1ccc(Cl)cc1	-4%	?	-7%
CC1CN(C(=O)c2cccc(COc3ccccc3Cl)c2)CC(C)O1 (stereo not given)	24%	-18%	-15%
CC(C)(C)c1ccc(S(=O)(=O)NC(=O)C2(C)CCN2C(=O)C2(c3ccc(Cl)cc3)CC2)cc1 (stereo not given)	-3%	?	2%
CC(C)C1N=C(c2ccc3c(c2)OCO3)CC(c2ccccc2O)N1 (stereo not given)	-12%	11µM*	?
CCOc1cccc(/C=N/NC(=S)Nc2cc(S(=O)(=O)N3CCOCC3)ccc2N2CCOCC2)c1O	1%	5µM*	-3%
CCOc1cc(/C=N/N=C/c2ccc(O)c(OCC)c2)ccc1O	15%	5%	-24%
Cn1c(/C=C/c2ccccc2)nc2ccccc21	2%	4.5µM*	-16%
COc1ccc(OC)c(CCNC(=O)c2cc3c(=O)oc4ccc(C)cc4c3s2)c1	1%	7%	1%
Cn1c(=O)n(Cc2ccccc2Cl)c(=O)c2c1nc1n2CCN1c1ccccc1	/	-5%	15%
CCCCCCCC(=O)CC[C@H]1[C@@H](C/C=C/CCCC(=O)OC(C)C)[C@@H](O)C[C@H]1O	-7%	/	/
COc1ccc(S(=O)(=O)c2c(O)c3ccc(C(=O)Nc4ccc(F)cc4F)cc3[nH]c2=O)cc1	-3%	7%	-18%
COc1ccccc1-c1sc2ccccc2c1-c1ccc2c(c1)OCCO2	6%	6%	44%
COc1cc(OC)cc(C(=O)NCCOC23CC4CC(CC(C4)C2)C3)c1	6%	10µM*	1%
Cc1ccccc1CN(C)C(=O)COC(=O)c1ccc2[nH]c(C)c(C)c2c1	2%	8.9µM*	-29%
CC(C)c1ccc(NC(=O)Cn2nnc(C(=O)NCc3ccc(Cl)cc3)c2N)cc1	/	7%	-5%
CC(=Nc1ccc(C)cc1C)c1sc2ccccc2c1O	-10%	?	59%
CC(C)C(=O)N1CCC(n2nccc2NC(=O)CCc2ccccc2)CC1	6%	1%	0%
COC(=O)c1ccc(C(=O)OC)c(NC(=O)CSCc2ccc(Br)cc2)c1	-1%	7.9µM*	-18%
Cc1c(C(=O)NCCc2ccccc2)oc2ccccc12	12%	?	-1%
CCOC(=O)c1c(-c2ccc(C)cc2)csc1NC(=O)c1cc(=O)c2cc(C)cc(C)c2o1	/	3%	26%
Cc1ccc(S(=O)(=O)N(CC(O)Cn2c3ccccc3c3ccccc32)c2cccc(C(=O)N(C)C)c2)cc1 (stereo not given)	-4%	?	-17%
NCCCNCCCCNC(=O)C(O)NC(=O)CCCCCCN=C(N)N (stereo not given)	-1%	/	/
COc1cc(C2NC(=O)c3ccccc3O2)cc(OC)c1OC (stereo not given)	-4%	0%	4%
C=CCOC(=O)C1=C[C@H](c2ccc(C(F)(F)F)cc2)[C@@H](CCCO)[C@H](OCC)O1	20%	?	-4%
O=C(COc1ccccc1-c1ccccc1)N/N=C/c1ccc2ccccc2c1	21%	1µM*	?
SMILES	GLP1R ag	GLP1R inv ag	GLP1R cytotox
Cc1cc(C)nc(N/N=C/c2ccccc2)n1	-9%	0%	-1%
CCOc1ccc(NC(=O)c2ccccn2)cc1	-28%	2µM*	-9%
O=C(O)c1cccc(N2C(=O)c3cc([N+](=O)[O-])cc4cc([N+](=O)[O-])cc(c34)C2=O)c1	-12%	?	-14%
CCc1ccc(NC(=O)C(CC)n2c(=O)c(-c3ccccc3NC(C)=O)nc3ccccc32)cc1 (stereo not given)	/	11µM*	-23%
CC1=NN(C(=O)CSCc2ccccc2)C(O)(c2ccc(F)cc2)C1 (stereo not given)	14%	7.9µM*	-4%
CCc1ccc(C(=O)NNc2ccc(Cl)cc2)cc1	-3%	1µM*	?
Cc1ccc(Cn2c(-c3ccccc3)nc3ccccc32)cc1	/	?	17%
Cc1ccc(NC(=O)Cn2c(=O)c3cccn3c3ccccc32)cc1	-2%	-1%	8%
COc1cccc(OCc2cc(C(=O)N(C)CCOc3ccc(C)cc3)no2)c1	12%	?	?
Cc1ccc(Nc2nc(NCc3ccco3)c3ccccc3n2)cc1	4%	2.5µM*	?
CCC(CC)NC(=O)CON=C1c2ccccc2-c2ccccc21	14%	8.9µM*	5%
